In ChEMBL document CHEMBL3988442, “University of Dundee, Small-Polar-MMV Screening Library” (2021):
For some of these results: Measured potencies and affinities stand elsewhere.

Key:
Set-up in all cases: scale not given: direction of the effect not stated beside the values
[1] = biological target: Protein translocase subunit SecA (Escherichia coli (strain K12)) (UniProt P10408); assay: Assay to Identify E. coli SecA ATPase Inhibitors; format: functional; details: 30 µM
[2] = biological target: T1, Ubiquitin-activating enzyme e1, putative (Leishmania donovani (strain BPK282A1)) (UniProt E9BSI1); assay: Leishmania donovani Ubiquitin Activating Enzyme (LdE1); format: functional; details: 30 µM
T1 sequence (whole entry): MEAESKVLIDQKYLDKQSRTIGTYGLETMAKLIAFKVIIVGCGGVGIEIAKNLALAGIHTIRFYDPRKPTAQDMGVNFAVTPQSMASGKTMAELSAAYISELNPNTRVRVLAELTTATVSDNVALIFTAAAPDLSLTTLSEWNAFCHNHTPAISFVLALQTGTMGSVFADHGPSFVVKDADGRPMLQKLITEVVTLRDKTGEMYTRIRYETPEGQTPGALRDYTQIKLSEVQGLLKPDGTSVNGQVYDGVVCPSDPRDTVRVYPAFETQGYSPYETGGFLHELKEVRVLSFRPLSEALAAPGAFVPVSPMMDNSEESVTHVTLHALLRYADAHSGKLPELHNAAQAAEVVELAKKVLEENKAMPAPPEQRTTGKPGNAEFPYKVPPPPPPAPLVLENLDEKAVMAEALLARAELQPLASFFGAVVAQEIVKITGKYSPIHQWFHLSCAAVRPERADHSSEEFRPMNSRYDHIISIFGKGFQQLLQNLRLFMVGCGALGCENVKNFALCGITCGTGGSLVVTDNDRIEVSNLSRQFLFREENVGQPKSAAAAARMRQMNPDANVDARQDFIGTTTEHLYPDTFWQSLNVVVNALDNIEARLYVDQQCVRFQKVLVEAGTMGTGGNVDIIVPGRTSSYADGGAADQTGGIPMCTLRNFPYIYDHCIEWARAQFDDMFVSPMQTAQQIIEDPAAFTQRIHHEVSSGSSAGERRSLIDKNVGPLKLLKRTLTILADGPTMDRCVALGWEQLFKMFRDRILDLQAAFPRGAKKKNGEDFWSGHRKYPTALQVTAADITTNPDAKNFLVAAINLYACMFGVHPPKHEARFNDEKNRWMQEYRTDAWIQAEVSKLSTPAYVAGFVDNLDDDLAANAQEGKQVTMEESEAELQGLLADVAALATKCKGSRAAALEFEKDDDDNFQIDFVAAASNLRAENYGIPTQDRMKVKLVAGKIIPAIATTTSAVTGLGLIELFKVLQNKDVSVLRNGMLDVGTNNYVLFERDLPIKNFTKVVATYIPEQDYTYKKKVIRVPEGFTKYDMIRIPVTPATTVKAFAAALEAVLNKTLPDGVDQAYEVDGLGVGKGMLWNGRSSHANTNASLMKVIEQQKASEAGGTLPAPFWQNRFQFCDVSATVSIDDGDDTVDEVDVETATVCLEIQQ

[3] = biological target: AMP-activated protein kinase, AMPK (Homo sapiens) (UniProt P54646+O43741+P54619+Q9UGJ0+Q9Y478+Q13131+Q9UGI9); assay: AMP-dependent Kinase enzyme assay. An in vitro enzyme assay that detects ADP turnover that is directly proportional to AMPK activity. This uses naive AMPK that is activated during the assay with MK-8722; format: functional; details: 30 µM
[4] = biological target: Sialic acid-binding Ig-like lectin 9 (Homo sapiens) (UniProt Q9Y336); assay: Hs-Siglec9 ALPHAscreen SOP 20170721; details: 10 µM
Chain of Sialic acid-binding Ig-like lectin 9 (Homo sapiens) (Q9Y336 whole entry): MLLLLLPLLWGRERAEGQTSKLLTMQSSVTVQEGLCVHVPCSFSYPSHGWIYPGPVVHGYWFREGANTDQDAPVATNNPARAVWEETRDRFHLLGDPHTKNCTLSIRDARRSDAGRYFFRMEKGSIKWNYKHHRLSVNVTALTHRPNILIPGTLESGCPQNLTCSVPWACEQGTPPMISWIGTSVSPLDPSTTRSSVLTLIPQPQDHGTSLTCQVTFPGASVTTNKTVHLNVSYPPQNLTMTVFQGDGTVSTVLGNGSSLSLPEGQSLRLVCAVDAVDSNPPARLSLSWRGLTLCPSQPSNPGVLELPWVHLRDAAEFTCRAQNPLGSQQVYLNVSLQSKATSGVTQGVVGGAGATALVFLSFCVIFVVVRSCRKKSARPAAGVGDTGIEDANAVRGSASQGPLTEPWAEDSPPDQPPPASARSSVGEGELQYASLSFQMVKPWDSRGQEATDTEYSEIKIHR

Trypanosoma cruzi = assay: Trypanosoma cruzi phosphomannomutase and mannose-1-phosphate guanylyltransferase assay; format: functional; details: 10 µM
[5] = biological target: T2, Arginase-2, mitochondrial (Homo sapiens) (UniProt P78540); assay: in vitro enzyme assay to detect the production of urea directly proportional to the activity of Arginase II; format: functional; details: 33.3 µM; note: in the data most compounds retested in dose-response had high values
T2 sequence (whole entry): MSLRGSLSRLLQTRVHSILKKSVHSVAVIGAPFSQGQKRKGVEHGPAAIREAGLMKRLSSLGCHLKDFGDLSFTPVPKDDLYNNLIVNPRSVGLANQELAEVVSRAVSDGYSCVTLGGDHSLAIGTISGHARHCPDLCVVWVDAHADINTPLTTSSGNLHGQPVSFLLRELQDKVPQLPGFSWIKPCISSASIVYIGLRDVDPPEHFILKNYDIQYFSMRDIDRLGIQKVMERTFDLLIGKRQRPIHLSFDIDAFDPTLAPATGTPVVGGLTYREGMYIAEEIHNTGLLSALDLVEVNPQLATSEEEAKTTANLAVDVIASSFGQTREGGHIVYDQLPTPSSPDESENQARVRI

[6] = biological target: T3, Proteasome subunit beta (Trypanosoma cruzi) (UniProt O96673); assay: Trypanosoma cruzi proteasome chymotrypsin-like activity (TcProtChymo) assay.; note: in the data most compounds retested in dose-response had high values; format: functional; details: 9.37 µM
T3 sequence (whole entry): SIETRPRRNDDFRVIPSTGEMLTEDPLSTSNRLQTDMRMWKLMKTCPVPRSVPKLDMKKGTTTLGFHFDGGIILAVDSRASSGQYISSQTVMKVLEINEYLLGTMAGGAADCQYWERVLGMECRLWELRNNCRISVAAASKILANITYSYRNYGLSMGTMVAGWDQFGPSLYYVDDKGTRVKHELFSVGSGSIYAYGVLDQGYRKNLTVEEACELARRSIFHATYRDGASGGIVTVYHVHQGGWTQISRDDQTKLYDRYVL

Homo sapiens = species on record: Homo sapiens; assay: To identify inhibition of the IFN signalling (Jak-Stat) pathway via expression of an eGFP reporter gene under the control of an IFN-stimulated response element (ISRE) containing MxA promoter.; format: functional; details: 30 µM
[7] = biological target: T4, Tyrosyl-tRNA synthetase, putative (Trypanosoma cruzi (strain CL Brener)) (UniProt Q4DSP6); assay: Trypanosoma cruzi tyrosyl tRNA synthetase (TcYRS) _High Tyrosine SOP; format: functional; details: 30 µM; note: in the data most compounds retested in dose-response had high values
T4 sequence (whole entry): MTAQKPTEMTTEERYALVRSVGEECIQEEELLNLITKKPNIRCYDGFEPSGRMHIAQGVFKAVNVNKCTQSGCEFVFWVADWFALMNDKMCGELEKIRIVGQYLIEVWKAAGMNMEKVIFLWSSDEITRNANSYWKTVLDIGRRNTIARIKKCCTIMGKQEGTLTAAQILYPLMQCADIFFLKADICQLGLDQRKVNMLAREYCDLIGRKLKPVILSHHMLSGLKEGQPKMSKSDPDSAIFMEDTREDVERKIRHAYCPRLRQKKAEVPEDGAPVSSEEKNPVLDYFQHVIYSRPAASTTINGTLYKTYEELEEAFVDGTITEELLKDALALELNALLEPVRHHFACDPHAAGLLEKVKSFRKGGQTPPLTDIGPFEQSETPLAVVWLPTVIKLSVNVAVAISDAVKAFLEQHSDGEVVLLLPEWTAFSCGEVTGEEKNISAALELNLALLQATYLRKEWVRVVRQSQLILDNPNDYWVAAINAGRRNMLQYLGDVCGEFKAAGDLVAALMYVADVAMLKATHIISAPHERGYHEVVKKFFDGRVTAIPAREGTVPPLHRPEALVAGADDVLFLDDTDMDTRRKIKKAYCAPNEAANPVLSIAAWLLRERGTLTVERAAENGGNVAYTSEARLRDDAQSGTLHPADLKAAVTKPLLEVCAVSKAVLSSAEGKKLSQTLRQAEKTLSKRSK

[8] = biological target: T4, Tyrosyl-tRNA synthetase, putative (Trypanosoma cruzi (strain CL Brener)); assay: Trypanosoma cruzi tyrosyl tRNA synthetase (TcYRS) SOP; format: functional; details: 30 µM
[9] = biological target: Chromo domain-containing protein 1 (Saccharomyces cerevisiae (strain ATCC 204508 / S288c) (Baker's yeast)) (UniProt P32657); assay: ScCHD-1 Enzyme Inhibition Assay; format: functional; details: 30 µM; note: in the data most compounds retested in dose-response had high values
Chain of Chromo domain-containing protein 1 (Saccharomyces cerevisiae (strain ATCC 204508 / S288c) (Baker's yeast)) (P32657 whole entry, the tested form may be a part): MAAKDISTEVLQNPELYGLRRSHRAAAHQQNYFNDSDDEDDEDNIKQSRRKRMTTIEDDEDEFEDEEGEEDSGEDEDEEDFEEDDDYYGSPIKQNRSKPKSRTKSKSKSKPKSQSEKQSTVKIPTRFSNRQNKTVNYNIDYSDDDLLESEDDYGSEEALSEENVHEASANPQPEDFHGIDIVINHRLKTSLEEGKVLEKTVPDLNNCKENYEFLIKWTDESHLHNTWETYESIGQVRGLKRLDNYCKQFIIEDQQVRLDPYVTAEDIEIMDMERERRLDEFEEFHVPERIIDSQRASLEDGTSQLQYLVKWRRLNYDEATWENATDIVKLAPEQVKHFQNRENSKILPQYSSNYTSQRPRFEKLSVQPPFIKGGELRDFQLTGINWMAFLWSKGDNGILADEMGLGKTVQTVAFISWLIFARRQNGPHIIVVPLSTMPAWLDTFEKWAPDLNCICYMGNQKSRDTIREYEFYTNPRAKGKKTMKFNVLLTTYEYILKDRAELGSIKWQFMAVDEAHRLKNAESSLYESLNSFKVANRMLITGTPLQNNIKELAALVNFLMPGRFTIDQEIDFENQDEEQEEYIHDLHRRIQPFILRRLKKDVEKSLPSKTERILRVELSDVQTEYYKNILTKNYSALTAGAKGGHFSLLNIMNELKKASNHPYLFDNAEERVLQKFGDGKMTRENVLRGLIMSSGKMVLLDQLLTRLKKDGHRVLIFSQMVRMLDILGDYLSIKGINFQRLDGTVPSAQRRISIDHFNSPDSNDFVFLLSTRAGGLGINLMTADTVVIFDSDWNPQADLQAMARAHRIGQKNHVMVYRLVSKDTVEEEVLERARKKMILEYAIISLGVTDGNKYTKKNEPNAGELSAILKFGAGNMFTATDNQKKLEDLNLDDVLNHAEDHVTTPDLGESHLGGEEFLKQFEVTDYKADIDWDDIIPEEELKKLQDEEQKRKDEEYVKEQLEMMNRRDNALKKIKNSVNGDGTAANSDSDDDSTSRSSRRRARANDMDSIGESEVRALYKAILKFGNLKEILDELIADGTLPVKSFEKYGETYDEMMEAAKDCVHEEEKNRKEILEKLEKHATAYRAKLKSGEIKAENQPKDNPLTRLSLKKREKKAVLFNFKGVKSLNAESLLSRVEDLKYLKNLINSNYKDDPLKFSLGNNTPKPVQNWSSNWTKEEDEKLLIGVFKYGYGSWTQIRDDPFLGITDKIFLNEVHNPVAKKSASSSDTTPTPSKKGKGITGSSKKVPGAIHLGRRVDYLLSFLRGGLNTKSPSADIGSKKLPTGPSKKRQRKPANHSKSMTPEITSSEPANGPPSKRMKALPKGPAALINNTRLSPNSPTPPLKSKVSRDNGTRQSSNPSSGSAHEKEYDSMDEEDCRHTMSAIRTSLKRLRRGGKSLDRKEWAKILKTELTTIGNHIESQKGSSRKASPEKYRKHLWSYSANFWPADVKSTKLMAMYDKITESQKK

Chain of Protein translocase subunit SecA (Escherichia coli (strain K12)) (P10408 whole entry): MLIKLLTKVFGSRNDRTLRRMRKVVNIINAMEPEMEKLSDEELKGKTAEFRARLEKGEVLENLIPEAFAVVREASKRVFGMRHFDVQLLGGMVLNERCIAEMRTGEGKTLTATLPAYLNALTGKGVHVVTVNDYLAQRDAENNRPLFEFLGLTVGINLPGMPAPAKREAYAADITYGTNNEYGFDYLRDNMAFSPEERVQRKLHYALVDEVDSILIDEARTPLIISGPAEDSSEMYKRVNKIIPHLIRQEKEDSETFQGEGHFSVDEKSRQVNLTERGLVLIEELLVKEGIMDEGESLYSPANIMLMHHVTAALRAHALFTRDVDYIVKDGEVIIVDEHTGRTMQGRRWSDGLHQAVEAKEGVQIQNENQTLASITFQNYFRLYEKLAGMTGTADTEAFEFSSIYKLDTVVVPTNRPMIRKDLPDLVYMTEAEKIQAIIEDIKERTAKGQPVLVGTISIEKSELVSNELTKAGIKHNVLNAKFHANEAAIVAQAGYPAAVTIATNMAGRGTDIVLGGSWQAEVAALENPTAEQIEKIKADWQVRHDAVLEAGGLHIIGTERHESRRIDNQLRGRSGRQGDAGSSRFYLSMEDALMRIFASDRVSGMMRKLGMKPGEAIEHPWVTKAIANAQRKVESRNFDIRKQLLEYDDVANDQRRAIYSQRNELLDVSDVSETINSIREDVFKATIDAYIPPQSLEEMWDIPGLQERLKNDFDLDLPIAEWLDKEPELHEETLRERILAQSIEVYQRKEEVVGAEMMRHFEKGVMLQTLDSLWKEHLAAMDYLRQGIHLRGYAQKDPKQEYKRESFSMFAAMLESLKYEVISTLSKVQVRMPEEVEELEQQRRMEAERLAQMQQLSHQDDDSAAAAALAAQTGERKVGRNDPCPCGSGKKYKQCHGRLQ

| Structure (SMILES) | Percent Effect [1] [%] | Percent Effect [2] [%] | Percent Effect [3] [%] | Percent Effect [4] [%] | Percent Effect (Trypanosoma cruzi) [%] | Percent Effect [5] [%] | Percent Effect [6] [%] | Percent Effect (Homo sapiens) [%] | Percent Effect [7] [%] | Percent Effect [8] [%] | Percent Effect [9] [%] |
| --- | --- | --- | --- | --- | --- | --- | --- | --- | --- | --- | --- |
| Cn1nnc2c1CCN(Cc1ccccc1)C2COCC1CC1 (stereo unspecified) | -1.15 | 2.67 | -10.3 | -0.164 | 3.15 | 2.1 | 5.9 | 8.15 | 14.9 | 24.4 | -11.1 |
| COc1cccc(CNC(=O)N2CCN(Cc3cc(C)on3)CC2)c1 | -1.41 | 15.2 | -1.11 | -7.32 | -6.33 | 0.38 | 1.39 | 25.8 | 5.42 | 11.4 | -5.16 |
| Cc1cccc(C2(CNC(=O)CCN3C(=O)CCC3=O)CCCC2)c1 | -5.2 | 10.1 | 1.38 | 0.402 | 5.95 | -4.56 | 3.36 | 8.93 | 9.36 | 13.9 | -5.07 |
| CC(Cn1cccn1)NC(=O)CCc1ccc(S(N)(=O)=O)cc1 (stereo unspecified) | -7.11 | 18.2 | -0.578 | 3.31 | 6.37 | -2.74 | 7.03 | 11 | 6.67 | 23.5 | -9.46 |
| Cc1nc(CN2CCCC(NCCOc3ccccc3)C2)no1 (stereo unspecified) | -2.53 | 2.53 | -4.3 | -3.12 | -1.98 | 2.28 | 28.9 | -12.5 | 2.46 | -1.27 | -6.02 |
| CSCC[C@H](NC(=O)Cn1ccc2c(Cl)cccc21)C(=O)O | 0.448 | 12 | 2.92 | 2.75 | -3.93 | -6.87 | 15.2 | -1.36 | 3.17 | 7.69 | -6.56 |
| CCc1n[nH]c(C2CN(C(=O)c3ccsc3)CCO2)n1 (stereo unspecified) | -3.58 | 0 | 6.15 | 8.54 | -0.686 | 4.84 | 6.39 | 4.84 | -2.86 | -2.35 | -13.8 |
| CCc1nc2n(n1)CC(Nc1cc(C)nc3ncnn13)CC2 (stereo unspecified) | -3.29 | 8.22 | -10.8 | 12.4 | 5.68 | 8.64 | 14.4 | 18.4 | 3.23 | 12.5 | -7.89 |
| N#Cc1ccc(OCCOc2ccccc2C(=O)N2CCOCC2)cc1 | -0.304 | 7.79 | -1.44 | 10.7 | 1.28 | -11 | 12.8 | -19.7 | 4.3 | 13.6 | -2.37 |
| COc1ccc(CNC(=O)NC(C)Cn2cccn2)cc1O (stereo unspecified) | -1.61 | 5.2 | -4.12 | 3.12 | 2.64 | -1.47 | 3.15 | 25.9 | 3.81 | 11.8 | -15.6 |
| CC(C)(C)c1noc(CN2CCCN(Cc3cccs3)CC2)n1 | -4.7 | 10.4 | 2.92 | -6.09 | -3.75 | 0.356 | 1.69 | 30 | 6.8 | 12.2 | -5.35 |
